From PubChem BioAssay (EPA / NIEHS)
Active and inactive are the calls of the source. The calls were made as follows: active = hit-call score of the fitted dose curve at least 0.9, where 1 is the maximum; inactive = score below 0.9.

read-out: Tissue plasminogen activator (tPA), PLAT (gene 5327); assay: BSK_BE3C_tPA: BioMAP Diversity Plus: BE3C Assay for Tissue plasminogen activator (tPA) Biomarker Activity (AID 2283041); settings: primary human bronchial epithelial cells; actives raise or lower the signal;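 as to outcome: tPA level quantified by ELISA one day after compound addition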
Method in brief: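 Using human lung primary bronchial epithelial cells, tPA was measured by ELISA 24 h after dosing; data fitted relative to DMSO.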

SMILES	outcome	AC50
Cn1cc[nH]c1=S	inactive	–
CC(C)CC(C)O (stereo unspecified)	inactive	–
O=C1CN(N=Cc2ccc([N+](=O)[O-])o2)C(=O)N1	inactive	–
OCc1ccccc1	inactive	–
NC(=O)N(O)[C@@H]1COc2cc(OCc3ccccc3)ccc21	inactive	–
C=CCc1cc(S(=O)(=O)c2ccc(O)c(CC=C)c2)ccc1O	–	7.78 µM (active)
CC(C)C(=O)Nc1ccc([N+](=O)[O-])c(C(F)(F)F)c1	inactive	–
CCn1nc(C)c2c1C(=O)NCC(c1ccc(O)cc1)=N2	inactive	–
COc1cc2c(c(OC)c1OC)-c1ccc(OC)c(=O)cc1[C@@H](NC(C)=O)CC2	inactive	–
CNC(C)=O	inactive	–
CCOC(N)=O	inactive	–
FC(F)=C(F)C(F)(F)C(F)(F)C(F)(F)C(F)(F)C(F)(F)C(F)(F)F	inactive	–
c1ccc2cc3ccccc3cc2c1	inactive	–
CCCCOC(=O)c1ccccc1	inactive	–
O=C(Cl)C(F)(F)C(F)(F)C(F)(F)C(=O)Cl	inactive	–
Cn1c(=O)c2[nH]cnc2n(C)c1=O	inactive	–
CCCOc1ccc(S(=O)(=O)N2CCN(CC)CC2)cc1-c1nc2c(CC)n(Cc3ccccn3)nc2c(=O)[nH]1	inactive	–
CC(C)CCCCCCOC(=O)C1CCCCC1C(=O)OCCCCCCC(C)C (stereo unspecified)	inactive	–
COS(C)(=O)=O	inactive	–
O=C(O)[C@H](O)[C@@H](O)C(=O)O	inactive	–
Cc1nccn1-c1ccc(Sc2cccc(C3(C(N)=O)CCOCC3)c2)cc1	–	4.43 µM (active)
CCCc1ccccc1	inactive	–
C[C@@H](Oc1ccc(CNC(=O)c2cccnc2Oc2ccc3c(c2)OCO3)c(F)c1)C(=O)O	inactive	–
Cc1ncc([C@@H](CCCCCCc2ccc3c(n2)NCCC3)CC(=O)O)cn1	inactive	–
NNC(=O)c1ccncc1	inactive	–
OC(CCl)CCl	inactive	–
OCCC(F)(F)C(F)(F)C(F)(F)C(F)(F)F	inactive	–

read-out: Interleukin-8 (IL8), CXCL8 (gene 3576); assay: BSK_CASM3C_IL8: BioMAP Diversity Plus: CASM3C Assay for Interleukin-8 (IL8) Biomarker Activity (AID 2283042); settings: primary human coronary artery smooth muscle cells; actives raise or lower the signal;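 also: IL-8 protein level quantified by ELISA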

SMILES	outcome	AC50
Cn1cc[nH]c1=S	inactive	–
CC(C)CC(C)O (stereo unspecified)	inactive	–
O=C1CN(N=Cc2ccc([N+](=O)[O-])o2)C(=O)N1	inactive	–
OCc1ccccc1	inactive	–
NC(=O)N(O)[C@@H]1COc2cc(OCc3ccccc3)ccc21	inactive	–
C=CCc1cc(S(=O)(=O)c2ccc(O)c(CC=C)c2)ccc1O	–	17.6 µM (active)
CC(C)C(=O)Nc1ccc([N+](=O)[O-])c(C(F)(F)F)c1	inactive	–
CCn1nc(C)c2c1C(=O)NCC(c1ccc(O)cc1)=N2	inactive	–
COc1cc2c(c(OC)c1OC)-c1ccc(OC)c(=O)cc1[C@@H](NC(C)=O)CC2	inactive	–
CNC(C)=O	inactive	–
CCOC(N)=O	inactive	–
FC(F)=C(F)C(F)(F)C(F)(F)C(F)(F)C(F)(F)C(F)(F)C(F)(F)F	inactive	–
c1ccc2cc3ccccc3cc2c1	inactive	–
CCCCOC(=O)c1ccccc1	inactive	–
O=C(Cl)C(F)(F)C(F)(F)C(F)(F)C(=O)Cl	inactive	–
Cn1c(=O)c2[nH]cnc2n(C)c1=O	inactive	–
CCCOc1ccc(S(=O)(=O)N2CCN(CC)CC2)cc1-c1nc2c(CC)n(Cc3ccccn3)nc2c(=O)[nH]1	inactive	–
CC(C)CCCCCCOC(=O)C1CCCCC1C(=O)OCCCCCCC(C)C (stereo unspecified)	inactive	–
COS(C)(=O)=O	inactive	–
O=C(O)[C@H](O)[C@@H](O)C(=O)O	inactive	–
Cc1nccn1-c1ccc(Sc2cccc(C3(C(N)=O)CCOCC3)c2)cc1	inactive	–
CCCc1ccccc1	inactive	–
C[C@@H](Oc1ccc(CNC(=O)c2cccnc2Oc2ccc3c(c2)OCO3)c(F)c1)C(=O)O	inactive	–
Cc1ncc([C@@H](CCCCCCc2ccc3c(n2)NCCC3)CC(=O)O)cn1	inactive	–
NNC(=O)c1ccncc1	inactive	–
OC(CCl)CCl	inactive	–
OCCC(F)(F)C(F)(F)C(F)(F)C(F)(F)F	inactive	–

read-out: Human Leukocyte Antigen - DR isotype (HLADR), HLA-DRA (gene 3122); assay: BSK_CASM3C_HLADR: BioMAP Diversity Plus: CASM3C Assay for Human Leukocyte Antigen - DR isotype (HLADR) Biomarker Activity (AID 2283043); settings: primary human coronary artery smooth muscle cells; actives raise or lower the signal;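 also: cell-surface HLA-DR protein level quantified by ELISA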

SMILES	outcome	AC50
Cn1cc[nH]c1=S	inactive	–
CC(C)CC(C)O (stereo unspecified)	inactive	–
O=C1CN(N=Cc2ccc([N+](=O)[O-])o2)C(=O)N1	inactive	–
OCc1ccccc1	inactive	–
NC(=O)N(O)[C@@H]1COc2cc(OCc3ccccc3)ccc21	inactive	–
C=CCc1cc(S(=O)(=O)c2ccc(O)c(CC=C)c2)ccc1O	–	13.6 µM (active)
CC(C)C(=O)Nc1ccc([N+](=O)[O-])c(C(F)(F)F)c1	inactive	–
CCn1nc(C)c2c1C(=O)NCC(c1ccc(O)cc1)=N2	inactive	–
COc1cc2c(c(OC)c1OC)-c1ccc(OC)c(=O)cc1[C@@H](NC(C)=O)CC2	–	0.43 µM (active)
CNC(C)=O	inactive	–
CCOC(N)=O	inactive	–
FC(F)=C(F)C(F)(F)C(F)(F)C(F)(F)C(F)(F)C(F)(F)C(F)(F)F	inactive	–
c1ccc2cc3ccccc3cc2c1	inactive	–
CCCCOC(=O)c1ccccc1	inactive	–
O=C(Cl)C(F)(F)C(F)(F)C(F)(F)C(=O)Cl	inactive	–
Cn1c(=O)c2[nH]cnc2n(C)c1=O	inactive	–
CCCOc1ccc(S(=O)(=O)N2CCN(CC)CC2)cc1-c1nc2c(CC)n(Cc3ccccn3)nc2c(=O)[nH]1	–	3.97 µM (active)
CC(C)CCCCCCOC(=O)C1CCCCC1C(=O)OCCCCCCC(C)C (stereo unspecified)	inactive	–
COS(C)(=O)=O	inactive	–
O=C(O)[C@H](O)[C@@H](O)C(=O)O	inactive	–
Cc1nccn1-c1ccc(Sc2cccc(C3(C(N)=O)CCOCC3)c2)cc1	–	15.7 µM (active)
CCCc1ccccc1	inactive	–
C[C@@H](Oc1ccc(CNC(=O)c2cccnc2Oc2ccc3c(c2)OCO3)c(F)c1)C(=O)O	inactive	–
Cc1ncc([C@@H](CCCCCCc2ccc3c(n2)NCCC3)CC(=O)O)cn1	inactive	–
NNC(=O)c1ccncc1	inactive	–
OC(CCl)CCl	inactive	–
OCCC(F)(F)C(F)(F)C(F)(F)C(F)(F)F	inactive	–
